Source: PubChem BioAssay
Calls of active or inactive are those of the source. Unless noted, how the calls were made is not given here.

Experiments:
[1] = resazurin metabolic signal in HepG2 cells – cell-based, resazurin fluorescence, 24 h, PK04 Diversity Set, profiling panel (AID 1172); settings: HepG2 viability, higher = more signal
[2] = budding yeast growth changes without added modifier – OD600, strain BY4716, 24 h, basal condition, primary screen (AID 1173); settings: S. cerevisiae BY4716 growth, OD600, 24 h; higher = more signal, called active from +8 up or from −8 down
[3] = viability profiling in MM1S myeloma cells – cell-based, resazurin fluorescence, basal, 24 h, PK04 Diversity Set, profiling panel (AID 1174); settings: higher = more signal, called active from +8 up or from −8 down;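 further: MM1S multiple myeloma cell line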
[4] = biological target: Dihydroorotate dehydrogenase (quinone), mitochondrial (Plasmodium falciparum (isolate 3D7)) (UniProt Q08210); test: inhibition of P. falciparum DHODH – biochemical, C-terminal His tag, absorbance 600 nm, primary screen (AID 1175); settings: PfDHODH enzyme, DCIP absorbance 600 nm; higher = more signal, called active from +8 up or from −8 down;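 further: recombinant parasite enzyme with a five histidine tag at its C terminus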
[5] = inhibition of PAO1 biofilm formation – strain PAO1, LB-PBS medium, absorbance 600 nm, primary screen (AID 1176); settings: P. aeruginosa PAO1 growth/biofilm, A600, 12 h; higher = more signal
[6] = growth modulation of vineyard yeast isolate – strain RM11-1a, OD600, basal, 24 h, primary screen (AID 1177);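 further: cultures grown under basal conditions with no added stressor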; settings: S. cerevisiae RM11-1a growth, OD600, 24 h; higher = more signal, called active from +8 up or from −8 down
[7] = growth of efflux-deficient E. coli DRC39 – strain DRC39, OD650, 24 h, E. coli filamentation inducers, primary screen (AID 1178);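 further: growth measured as culture turbidity by optical density at 650 nm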; settings: E. coli DRC39 acrAB, higher = more signal, called active from +8 up or from −8 down
[8] = growth of efflux-deficient E. coli DRC39 – strain DRC39, OD650, 48 h, E. coli filamentation inducers, primary screen (AID 1179);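 further: screen aims at cell division blockers that make cells filament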; settings: E. coli DRC39 delta-acrAB growth, higher = more signal, called active from +8 up or from −8 down
[9] = viability profiling in RPMI8226 myeloma cells – cell-based, resazurin fluorescence, basal, 24 h, PK04 Diversity Set, profiling panel (AID 1180); settings: higher = more signal;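 further: RPMI8826 multiple myeloma cell line at 5000 cells per well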
[10] = biological target: E3 ubiquitin-protein ligase XIAP (Homo sapiens) (UniProt P98170); test: small molecules binding XIAP protein – biophysical, small-molecule microarray, fluorescence 635 nm, primary screen (AID 1181); settings: higher = more signal;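 further: score merges 667 nm emission and signal to noise over triplicate slides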
[11] = test system: XIP peptide (Xip251-270) binding; test: XIP fragment 251-270 binding compounds – biochemical, small-molecule microarray, fluorescence 635/667 nm, 0.1 µg/mL protein, primary screen (AID 1182); settings: fluorescent protein binding, 635 nm, higher = more signal, called active from +8 up or from −8 down
[12] = test system: XIP peptide (Xip251-270); test: compounds binding XIP fragment 251-270 – biochemical, small-molecule microarray, fluorescence 635/667 nm, 0.5 µg/mL protein, primary screen (AID 1183); settings: fluorescence 635 nm, higher = more signal
[13] = blood-stage malaria parasite viability loss – strain 3D7, DAPI fluorescence, 100 nL, primary screen (AID 1184);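 further: parasites grown inside human red blood cells in medium with human serum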; settings: P. falciparum 3D7 growth, 3 d, higher = more signal
[14] = biological target: Homeobox protein Hox-A13 (Mus musculus) (UniProt Q62424); test: disruptors of Hoxa13 oligonucleotide interaction – biochemical, fluorescence polarization, labeled oligonucleotide, primary screen (AID 1185); settings: Hoxa13:DNA binding, 15 min, higher = more signal, called active from +8 up or from −8 down
Sequence of Homeobox protein Hox-A13 (Mus musculus) (Q62424 whole entry, looked up): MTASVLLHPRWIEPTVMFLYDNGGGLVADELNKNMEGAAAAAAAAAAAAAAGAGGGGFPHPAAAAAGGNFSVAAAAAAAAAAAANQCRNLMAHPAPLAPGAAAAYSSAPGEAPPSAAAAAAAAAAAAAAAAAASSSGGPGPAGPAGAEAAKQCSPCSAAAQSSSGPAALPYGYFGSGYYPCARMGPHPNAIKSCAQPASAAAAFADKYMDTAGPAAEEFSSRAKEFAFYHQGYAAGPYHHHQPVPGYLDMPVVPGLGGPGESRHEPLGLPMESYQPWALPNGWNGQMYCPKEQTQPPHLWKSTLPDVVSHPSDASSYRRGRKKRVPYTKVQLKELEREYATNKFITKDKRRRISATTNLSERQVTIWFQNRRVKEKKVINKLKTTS

Sequence of Dihydroorotate dehydrogenase (quinone), mitochondrial (Plasmodium falciparum (isolate 3D7)) (Q08210 whole entry, looked up): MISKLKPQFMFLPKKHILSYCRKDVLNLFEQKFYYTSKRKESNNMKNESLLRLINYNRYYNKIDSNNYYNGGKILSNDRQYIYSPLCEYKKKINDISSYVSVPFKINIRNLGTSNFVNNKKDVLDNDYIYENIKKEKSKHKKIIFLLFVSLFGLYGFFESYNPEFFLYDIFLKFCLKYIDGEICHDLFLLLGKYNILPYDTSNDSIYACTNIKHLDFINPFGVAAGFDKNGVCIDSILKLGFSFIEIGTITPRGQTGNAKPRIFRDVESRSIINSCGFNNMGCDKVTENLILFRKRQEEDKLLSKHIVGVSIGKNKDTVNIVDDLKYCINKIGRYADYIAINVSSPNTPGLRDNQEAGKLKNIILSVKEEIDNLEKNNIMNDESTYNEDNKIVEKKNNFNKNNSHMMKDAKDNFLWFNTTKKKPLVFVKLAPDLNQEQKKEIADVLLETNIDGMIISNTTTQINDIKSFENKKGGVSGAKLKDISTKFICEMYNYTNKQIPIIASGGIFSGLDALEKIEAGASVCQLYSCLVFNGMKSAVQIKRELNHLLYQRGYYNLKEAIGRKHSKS
Sequence of E3 ubiquitin-protein ligase XIAP (Homo sapiens) (P98170 whole entry, looked up, the tested form may be a part): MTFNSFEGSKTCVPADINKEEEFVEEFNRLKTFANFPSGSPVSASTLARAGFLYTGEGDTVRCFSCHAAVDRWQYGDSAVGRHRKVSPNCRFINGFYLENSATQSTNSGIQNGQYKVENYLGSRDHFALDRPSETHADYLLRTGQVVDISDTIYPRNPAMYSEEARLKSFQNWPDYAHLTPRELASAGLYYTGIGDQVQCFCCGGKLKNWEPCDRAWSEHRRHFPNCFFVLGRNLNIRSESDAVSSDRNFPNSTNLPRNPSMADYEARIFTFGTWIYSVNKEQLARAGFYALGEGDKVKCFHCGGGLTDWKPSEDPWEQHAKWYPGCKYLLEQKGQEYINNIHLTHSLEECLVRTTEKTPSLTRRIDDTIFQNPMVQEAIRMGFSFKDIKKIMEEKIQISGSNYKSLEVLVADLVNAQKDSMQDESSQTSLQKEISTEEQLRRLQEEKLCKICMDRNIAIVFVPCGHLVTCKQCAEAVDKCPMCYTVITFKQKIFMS

SMILES	z-score [1]	z-score [2]	z-score [3]	composite z-score [4]	z-score [5]	z-score [6]	z-score [7]	z-score [8]	z-score [9]	composite z-score [10]	composite z-score [11]	composite z-score [12]	z-score [13]	z-score [14]
COc1cccc([C@H]2Oc3ccc(OC)cc3C(=NO[C@@H](C)c3cn([C@H](CO)Cc4ccccc4)nn3)[C@@H]2O)c1	-1.02	-0.0439 (inactive)	-0.162 (inactive)	0.757 (inactive)	-0.102 (inactive)	-0.0779 (inactive)	-0.712 (inactive)	-2.86 (inactive)	0.22	-0.0367	0.213 (inactive)	0.502	-0.868	-6.48 (inactive)
C[C@@H]1NC(=O)[C@@H](C)COC(=O)[C@H](C)NC(=O)[C@@H](C)COC1=O	0.0907	-2.62 (inactive)	-0.325 (inactive)	-3.05 (inactive)	0.365 (inactive)	-1.09 (inactive)	-0.0144 (inactive)	-1.87 (inactive)	0.18	0.0714	-0.287 (inactive)	0.158	-1.46	0.969 (inactive)
CCOC(=O)[C@H](Cc1ccccc1)NC(=O)CCC1CC(OC(=O)NCc2ccc3c(c2)OCO3)CC2(CCCC(COC(=O)NCCC(C)C)O2)O1 (stereo partly drawn)	-0.341	-0.426 (inactive)	0.812 (inactive)	0.55 (inactive)	-1.17 (inactive)	0.895 (inactive)	0.308 (inactive)	0.249 (inactive)	0.75	-0.0559	0.644 (inactive)	0.18	-1.2	-6.91 (inactive)
CCOC(=O)[C@H](CC(C)C)NC(=O)CCC1CC(OC(=O)NCc2cccc3ccccc23)CC2(CCCC(COC(=O)NCCCN3CCCC3=O)O2)O1 (stereo partly drawn)	0.281	-0.761 (inactive)	0.826 (inactive)	0.0067 (inactive)	-0.47 (inactive)	0.209 (inactive)	-0.134 (inactive)	0.323 (inactive)	-0.241	-0.104	-0.0359 (inactive)	0.524	-1.92	-4.61 (inactive)
CCc1cc2c(nc1CC)CCN(CCC(C)=NO[C@H](C)c1cn([C@@H]3COC[C@H]3O)nn1)C2	-0.51	0.485 (inactive)	-1.4 (inactive)	-0.0125 (inactive)	-0.643 (inactive)	0.431 (inactive)	0.415 (inactive)	0.741 (inactive)	-0.828	0.0368	-0.171 (inactive)	-0.0063	0.653	-1.7 (inactive)
CO[C@H]1COC(=O)CC=C[C@@H](C)[C@H](OC)COC(=O)[C@@H]2CCCN2C(=O)CC=C[C@@H]1C	0.251	-1.87 (inactive)	0.616 (inactive)	0.52 (inactive)	-0.638 (inactive)	-0.055 (inactive)	0.601 (inactive)	0.53 (inactive)	0.136	0.196	0.832 (inactive)	0.678	0.095	-0.438 (inactive)
COc1ccc(COC(=O)NN=C2C[C@@H](O)[C@@H](O)[C@@H]3[C@@H]4C(=O)N(c5cccc(Oc6ccccc6)c5)C(=O)[C@@H]4CC[C@@H]23)cc1	0.702	0.968 (inactive)	0.106 (inactive)	0.861 (inactive)	-0.282 (inactive)	1.65 (inactive)	-0.401 (inactive)	-0.587 (inactive)	0.45	-0.22	-0.378 (inactive)	-0.206	-0.374	-4.69 (inactive)
CC(CCN1CCCCc2nc(C)c(C)cc21)=NO[C@@H](C)c1cn([C@H](CO)Cc2ccccc2)nn1	-0.841	0.102 (inactive)	-1.85 (inactive)	-1.55 (inactive)	-0.631 (inactive)	0.736 (inactive)	0.882 (inactive)	1.46 (inactive)	-0.483	-0.127	0.305 (inactive)	0.521	-0.257	-4.4 (inactive)
CC(C)CON=C1C[C@@H](O)[C@@H](O)[C@@H]2[C@@H]3C(=O)N(C4CCCCC4)C(=O)[C@@H]3CC[C@@H]12	-0.577	-4.72 (inactive)	0.119 (inactive)	-0.508 (inactive)	-0.294 (inactive)	0.523 (inactive)	-0.3 (inactive)	-1.17 (inactive)	-0.0596	0.0159	0.376 (inactive)	0.0112	-0.398	-4.41 (inactive)
CC(CCN1CCCc2nc(C)c(C)cc21)=NO[C@@H](C)c1cc(-c2c(C)cc(C)cc2C)no1	-0.616	-1.54 (inactive)	-0.012 (inactive)	-0.837 (inactive)	0.0525 (inactive)	0.39 (inactive)	0.898 (inactive)	-0.158 (inactive)	0.378	0.194	0.268 (inactive)	0.567	-1.36	-3.46 (inactive)
COC(=O)CC=C[C@@H](C)[C@@H](C=NOC[C@H]1O[C@H](c2ccccc2)C=C[C@@H]1Oc1ccc(OC)cc1)OC	0.167	0.805 (inactive)	0.0784 (inactive)	0.388 (inactive)	0.335 (inactive)	0.065 (inactive)	0.0177 (inactive)	-0.0331 (inactive)	0.264	0.127	0.0079 (inactive)	-0.294	0.201	-2.94 (inactive)
COCOc1ccc(Br)cc1C(=O)[C@@H]1O[C@H]1c1cccc(OC)c1	-0.0514	-8.36 (active)	-1.86 (inactive)	0.0095 (inactive)	-0.257 (inactive)	0.45 (inactive)	0.534 (inactive)	0.35 (inactive)	-0.516	0.184	-0.0455 (inactive)	0.106	0.194	-1.99 (inactive)
C=CC[C@@H]1C=C[C@H](ON=C[C@@H](C)[C@H](OCc2ccccc2)C(C)C)[C@@H](CO)O1	0.0253	-5.6 (inactive)	-0.865 (inactive)	-0.408 (inactive)	0.241 (inactive)	-0.62 (inactive)	-0.295 (inactive)	-0.238 (inactive)	-0.183	-0.138	0.142 (inactive)	0.256	0.395	-4.51 (inactive)
CC[C@@H](c1ccccc1)n1c(=O)n2n(c1=O)[C@H]1[C@H](O)[C@@H]3O[C@@H]3C(=O)[C@H]1CC2	-0.797	-1.57 (inactive)	-2.15 (inactive)	0.807 (inactive)	-0.626 (inactive)	-0.552 (inactive)	0.285 (inactive)	0.216 (inactive)	-2.04	0.0641	-0.144 (inactive)	0.0999	-1.22	-1.59 (inactive)
COc1ccc(C#C[C@@H]2C=C[C@H](OC(C)=O)[C@@H](COC(C)=O)O2)cc1	0.0002	-1.59 (inactive)	-2.77 (inactive)	-0.531 (inactive)	0.0372 (inactive)	-0.939 (inactive)	0.746 (inactive)	0.348 (inactive)	-1.49	-0.0801	3.11 (inactive)	0.443	0.714	-2.53 (inactive)
CC(C)=CCCC(C)=CCON=C1C[C@@H](O)[C@@H](O)[C@@H]2[C@@H]3C(=O)N(c4cccc(Oc5ccccc5)c4)C(=O)[C@@H]3CC[C@@H]12	0.171	-1.86 (inactive)	0.815 (inactive)	-2.48 (inactive)	0.0001 (inactive)	-0.556 (inactive)	0.615 (inactive)	-0.923 (inactive)	-0.198	0.0368	0.188 (inactive)	0.352	-1.58	-3.76 (inactive)
O=C1C=C[C@@H](O)[C@@H]2[C@@H]3C(=O)N(C[C@@H]4CCCO4)C(=O)[C@@H]3CC[C@@H]12	0.111	0.499 (inactive)	0.561 (inactive)	-0.0546 (inactive)	-0.425 (inactive)	0.0539 (inactive)	0.117 (inactive)	-0.282 (inactive)	0.91	0.0032	0.179 (inactive)	0.119	0.0136	0.112 (inactive)
CC(CCN1CCCCc2nc(C)c(C)cc21)=NOC[C@@H](C)[C@H](OCc1ccccc1)C(C)C	-0.345	-2.36 (inactive)	-0.13 (inactive)	-1.46 (inactive)	0.147 (inactive)	-2.61 (inactive)	-1.22 (inactive)	0.0039 (inactive)	0.0342	0.0153	-0.494 (inactive)	-0.3	0.318	-2.47 (inactive)
C#CCCCON=C1C[C@@H](O)[C@@H](O)[C@@H]2[C@@H]3C(=O)N(C(C)(C)C)C(=O)[C@@H]3CC[C@@H]12	-0.202	0.595 (inactive)	-1.24 (inactive)	0.289 (inactive)	0.0001 (inactive)	0.438 (inactive)	-0.35 (inactive)	-0.278 (inactive)	0.0444	-0.0939	-0.0287 (inactive)	0.109	-0.315	-3.44 (inactive)
CCOC(=O)NN=C1C[C@@H](O)[C@@H](O)[C@@H]2[C@@H]3C(=O)N([C@@H](C)c4ccccc4)C(=O)[C@@H]3CC[C@H]12	0.384	0.448 (inactive)	-0.495 (inactive)	-0.309 (inactive)	0.0942 (inactive)	-0.362 (inactive)	-0.212 (inactive)	-0.102 (inactive)	0.331	-0.0076	0.0004 (inactive)	-0.0286	-0.125	-1.52 (inactive)
CCN1C(=O)[C@H]2[C@H]3[C@H](O)[C@H](O)CC(=NOC[C@H]4O[C@H](c5ccccc5)C=C[C@@H]4Oc4ccc(OC)cc4)[C@@H]3CC[C@H]2C1=O	-0.985	-0.933 (inactive)	-0.641 (inactive)	-0.953 (inactive)	0.241 (inactive)	0.635 (inactive)	0.602 (inactive)	0.923 (inactive)	-1.04	0.0617	0.432 (inactive)	0.704	0.188	-10.8 (active)
CCOC(=O)CCN1C(=O)[C@H]2[C@H]3[C@H](O)[C@H](O)CC(=NOCC(C)C)[C@H]3CC[C@H]2C1=O	-0.823	0.265 (inactive)	-0.662 (inactive)	-1.19 (inactive)	0.246 (inactive)	0.628 (inactive)	0.692 (inactive)	0.686 (inactive)	-0.876	-0.22	0.289 (inactive)	0.158	1.2	0.737 (inactive)
